Among all 360,000 compounds or so, about 17,000 (4.7%) were called active. About 5% were inconclusive and are not listed. Cut-off read from the data, not from the text of the source: active = activity change below about -50%; inconclusive = mostly about -30% to -49%; inactive = weaker than that. What follows is part of a selection rich in actives, with near analogues and random picks from the rest.
Assay: qHTS for Inhibitors of Inflammasome Signaling: IL-1-beta AlphaLISA Primary Screen
Conditions: THP-1 LPS/ATP IL-1B secretion, 16 h; at 57.5 µM, stronger effect = lower value
Method in brief: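 Secreted IL-1B measured by AlphaLISA bead assay after 16 h compound exposure of THP-1 cells; compounds (final up to 57.5 uM) added 1 h before LPS (250 ng/mL) and ATP (1.25 mM) stimulation; lower signal means less secretion.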
For O=C(NCC(=O)N1CCCC(C(F)(F)F)C1)c1ccccc1F (centres undefined), the activity change was 6.36% (inactive). For O=C(C1=C[C@H](c2coc3ccccc3c2=O)C[C@H](OCc2ccc(CO)cc2)O1)N1CCN(Cc2ccccc2)CC1, the activity change was -63.5% (active). For COc1cccc(OC)c1C(=O)N1CCN(Cc2ccccc2F)CC1, the activity change was -14.9% (inactive). For CCCCCCCCN1C(=O)[C@H](CC(=O)NCc2cccc3ccccc23)C[C@@]2(C(=O)OC)CCCCC=C12, the activity change was -30% (inactive). For O=C1CSC(c2ccc(Cl)cc2)N1 (centres undefined), the activity change was 0% (inactive). In the case of CCc1nc2c(OCCOc3ccccc3)cccn2c1N(C=O)Cc1ccc(OC)cc1, the activity change was 29.8% (inactive). In the case of CC(C)(C)c1cc(=O)n2c(nc3ccccc32)[nH]1, the activity change was -74.5% (active). In the case of CSCCC(NC(=O)c1ccco1)C(=O)NCCc1ccc(F)cc1 (centres undefined), the activity change was -9.3% (inactive). In the case of CCC(CC)COC(=O)C1=C(C)NC(=O)NC1c1ccc([N+](=O)[O-])cc1 (centres undefined), the activity change was -2.87% (inactive). For O=C(NCc1cccnc1)c1cc(C2CCCN(C(=O)CCCc3ccccc3)C2)on1 (centres undefined), the activity change was 24.4% (inactive). With CC(C)(C)C(=O)N1CCC[C@@]1(CO)C(=O)O the activity change was 1.41% (inactive). With O=C(NC(Nc1nc2ccc([N+](=O)[O-])cc2s1)(C(F)(F)F)C(F)(F)F)c1ccccc1 the activity change was -105% (active). In the case of COc1ccc(NC2CCCN(C(=O)c3ccccc3-c3ncc[nH]3)C2)cc1 (centres undefined), the activity change was 20.4% (inactive). For Cc1[nH]c(C)c(S(=O)(=O)N2CCC(C)CC2)c1C(=O)N1CCCC1, the activity change was -16.2% (inactive). For CC(C)(C)CC(=O)Nc1nnc(SCC(=O)NCc2cccs2)s1, the activity change was -5.2% (inactive). In the case of COc1cccc(CNc2nc(C(F)(F)F)nc3ccccc23)c1, the activity change was -81.4% (active). In the case of Clc1cccc(N=C2NN=C(c3ccc4c(c3)OCCO4)CS2)c1, the activity change was -71.7% (active). With CC(C)C(NC(=O)OCc1ccccc1)C(=O)OCC(=O)N1C(C)CCCC1C (centres undefined) the activity change was -2.86% (inactive). With O=c1c2ccccc2ncn1CCc1ccncc1 the activity change was -6.13% (inactive). In the case of CCc1ccc(NC(=O)CN2C(=O)COc3ccc(S(=O)(=O)N4CCCC4)cc32)cc1, the activity change was -54.9% (active). In the case of COc1ccc(/C=C2\CCc3ccccc3C2=O)c(OC)c1OC, the activity change was -71% (active). In the case of CC(C)CCn1cnc2c1c(=O)n(CC(=O)NC(N)=O)c(=O)n2Cc1ccccc1, the activity change was -1.43% (inactive). For O=C(Nc1cccc(F)c1)NC1CCCCCCC1, the activity change was -92.1% (active). With CC1(C(=O)Nc2cccc3c2CCCC3)CCN1C(=O)CCc1ccc(Cl)cc1Cl (centres undefined) the activity change was -9.96% (inactive). In the case of COc1ccc(Nc2cc(=O)oc3ccccc23)cc1, the activity change was 34.3% (inactive). With COc1cc(CC(=O)NCc2cccs2)cc(OC)c1OC the activity change was 0% (inactive). For CC1=NN(c2cccc(Cl)c2)C(=O)C12CC(C)=C(C)CS2 (centres undefined), the activity change was -78.4% (active). For COc1ccc(CNC(=O)COC(=O)C2=Cc3ccccc3OC2)cc1, the activity change was 1.65% (inactive). With COc1ccccc1OCCNC(=O)C(CCSC)NC(=O)COc1ccccc1 (centres undefined) the activity change was -18.9% (inactive). In the case of Cc1c(C(=O)NCc2ccc(C#N)cc2)sc(=O)n1Cc1ccc(C(=O)N(C)C)cc1, the activity change was -7.66% (inactive). With O=C(c1cccs1)n1nc(NCc2ccccc2)nc1NCc1ccccc1 the activity change was -57.7% (active). For Cc1nc(-c2ccc([N+](=O)[O-])cc2)c(-c2ccccc2)o1, the activity change was -1.34% (inactive). In the case of Cc1nc2ccccc2nc(C)c1=NOCc1ccc(Cl)cc1Cl, the activity change was 0% (inactive). In the case of O=C(c1cc2ccccc2o1)N1CCN(c2cccc(C(F)(F)F)c2)CC1, the activity change was “inactive”. With O=C(c1ccccc1)N1CCC(CC2CC(c3ccc(Cl)cc3)=NO2)(C(=O)NCC2CCCCC2)CC1 (centres undefined) the activity change was -55.1% (active). For O=C(O)C(CCc1ccccn1)c1ccccc1 (centres undefined), the activity change was -10.2% (inactive). For O=C(/C(=C/c1cccc(Cl)c1)c1nc2ccccc2[nH]1)c1ccccc1, the activity change was -95.6% (active). With CN=C1SC(C(=O)O)CC(=O)N1C (centres undefined) the activity change was 0.415% (inactive). With CC1(C(=O)NS(=O)(=O)C2CC2)CCCN(C(=O)CSc2ccccc2)C1 (centres undefined) the activity change was 10.6% (inactive). With C=CC[C@@H](Cc1ccc(F)cc1)C(=O)OC[C@H]1CCCN1C(=O)[C@H](CC=C)CC(=O)N(CCO)Cc1ccccc1 the activity change was -21.2% (inactive). In the case of CN(Cc1ccccc1)C(=O)COc1ccccc1, the activity change was -10.6% (inactive). With O=C(/C=C/c1c(F)cccc1Cl)Nc1nn[nH]n1 the activity change was 19.3% (inactive). In the case of O=C1CCNCCN1[C@H](CO)Cc1ccccc1, the activity change was 17.5% (inactive). For O=C(Cc1ccc(NC(=O)C2CCCN(C(=O)C3CCCCC3)C2)cc1)Nc1cccc(C(=O)N2CCCCC2)c1 (centres undefined), the activity change was -3.57% (inactive). For COc1ccc(C(C)=O)cc1COc1ccc(Cl)c(C)c1, the activity change was -8.14% (inactive). For CC(=O)Nc1cc(-c2ccccc2F)cn2c(-c3cccc(C(F)(F)F)c3)cnc12, the activity change was -13.7% (inactive). With CC1CC(C)CN(CC(=O)N2c3ccccc3CCc3ccccc32)C1 (centres undefined) the activity change was -6.12% (inactive). In the case of CC(Nc1ccc([N+](=O)[O-])cc1[N+](=O)[O-])c1ccccc1 (centres undefined), the activity change was 5.52% (inactive). For Cc1ccc(S(=O)(=O)NCCC(=O)NC2CCN(Cc3ccccc3)CC2)cc1, the activity change was -11.3% (inactive). In the case of COc1cc(C(=O)OCCCN2CCOCC2)cc(OC)c1OC, the activity change was -2.32% (inactive). In the case of Cc1cc(C)n2c(NCc3ccccc3)c(CC(C)C)nc2n1, the activity change was 19.1% (inactive). With CC(C(=O)NC1CCCC1)N1CCN(S(=O)(=O)c2ccccc2Cl)CC1 (centres undefined) the activity change was -3.55% (inactive). With COc1ccc(CSc2nnnn2-c2ccc(C(=O)O)cc2)cc1 the activity change was -2.8% (inactive). With CCCCc1nc2ccc(F)cc2cc1C the activity change was 8.78% (inactive). With CC(=O)Nc1ccc(S(=O)(=O)Nc2ccc(N3CCCCC3)cc2)cc1 the activity change was 0% (inactive). With O=c1oc(/C=C/c2ccccc2)nc2ccccc12 the activity change was -0.257% (inactive). With Cc1cccc(N(CC(=O)N=Nc2c(O)[nH]c3ccccc23)S(C)(=O)=O)c1C the activity change was 19.5% (inactive). In the case of O=C(NCC1CCN(Cc2ccccc2Cl)CC1)Nc1cccc(Cl)c1, the activity change was -75% (active). With CCc1nnc(NC(=O)c2ccco2)s1 the activity change was 10% (inactive). In the case of CN=C(NC#N)NCCSCc1nc[nH]c1C, the activity change was 33.7% (inactive). For OCCNc1nc(Nc2ccc(Cl)c(Cl)c2)nc2ccccc12, the activity change was -92.5% (active). For CCOc1ccc2[nH]c(=O)c(CN(Cc3nnnn3CCc3ccccc3)CC3CCCO3)cc2c1 (centres undefined), the activity change was -29.1% (inactive). For C[C@H](CO)N1C[C@H](C)[C@H](CN(C)C(=O)c2ccncc2)OCc2ccccc2-c2c(n(C)c3ccccc23)C1=O, the activity change was 42.4% (inactive). For O=C(NCc1cccnc1)c1cccc(-c2cc3ccccc3oc2=O)c1, the activity change was -3.38% (inactive). In the case of CCCCOc1ccc(NC(=O)CSCC(=O)OCC)cc1, the activity change was -3.32% (inactive). In the case of CCn1ccnc1CN(C)C(=O)c1cc(COc2ccc(-n3cncn3)cc2)on1, the activity change was 21.7% (inactive). In the case of O=C1[C@H]2[C@@H](c3ccc(Cl)cc3)N3C(=O)N(c4cccc(F)c4)C(=O)[C@@]3(Cc3ccccc3)[C@H]2C(=O)N1C1CCCCC1, the activity change was -4.9% (inactive). In the case of CCCNC(=O)CSc1nc(Cc2ccccc2)nc2ccccc12, the activity change was -58.7% (active). In the case of O=C(c1ccc2nc(N3CCOCC3)sc2c1)N1CCN(c2ccc(Cl)cc2)CC1, the activity change was 1.67% (inactive). For Nc1cccc(-c2cncc(N3CCN(Cc4ccccn4)CC3)n2)c1, the activity change was -1.3% (inactive). In the case of Cc1cccc(N(C)C(=O)c2cc3c(=O)[nH]c4ccc(C)cc4c3s2)c1, the activity change was 3.44% (inactive). With Cc1ccc(S(=O)(=O)N2CCN(C(=O)CSc3cc(C)ccc3C)CC2)c(C)c1 the activity change was -51.4% (active). With COc1cccc(CN(C)C(=O)CC[C@H]2O[C@@H](n3cnc4c(NC(=O)c5ccccc5)ncnc43)[C@H](O)[C@@H]2O)c1 the activity change was -16.9% (inactive). In the case of COc1ccccc1CNC(=O)Cn1c(=O)oc2cc(Cl)ccc21, the activity change was -3.46% (inactive). In the case of N#Cc1cccc(NC(=O)COC(=O)c2ccccc2C(=O)c2ccc(Cl)c([N+](=O)[O-])c2)c1, the activity change was -112% (active). With COc1ccccc1OCCC(=O)OCC(=O)NCc1ccccc1 the activity change was 18% (inactive). In the case of COc1ccc(C2c3[nH]c4ccccc4c3CCN2CCCn2cccn2)cc1C (centres undefined), the activity change was -18.9% (inactive). For C[C@H]1CN([C@@H](C)CO)C(=O)CCCn2cc(nn2)CO[C@@H]1CN(C)C(=O)Nc1ccccc1, the activity change was -2.98% (inactive). With Cn1c(CCN2CCN(c3ccccn3)CC2)nc2cc(NS(=O)(=O)c3ccc(F)cc3)ccc21 the activity change was -12.9% (inactive). For CCN(CC)S(=O)(=O)c1ccc(N2CCN(C)CC2)c(NC(=O)Nc2ccccc2F)c1, the activity change was -72.3% (active). For Cc1nc2ccc(C(=O)N(C)CC3CCCN(CCc4ccc(Cl)cc4)C3)cc2[nH]1 (centres undefined), the activity change was 8.01% (inactive). For CCOc1ccc(NC(=O)c2ccc(NC(=O)C3CCCO3)cc2)cc1 (centres undefined), the activity change was -7.47% (inactive). With Cc1cccc(N(C(=O)c2csnn2)C(C(=O)NCc2ccccc2)c2ccncc2)c1 (centres undefined) the activity change was -12.7% (inactive). In the case of Cc1ccc(NC(=O)C(C)OC(=O)C2CC3CCCC(C2)C3=O)cc1S(=O)(=O)N1CCOCC1 (centres undefined), the activity change was 21% (inactive). In the case of COC(=O)C[C@@H]1C=C[C@@H](NS(=O)(=O)c2cccc(OC)c2)[C@@H](CO)O1, the activity change was -5.98% (inactive). In the case of Nc1nnnn1/N=C/c1cc([N+](=O)[O-])ccc1O, the activity change was 0% (inactive). With CCn1ccnc1CN1CCCC(C(=O)c2ccc3c4c(cccc24)CC3)C1 (centres undefined) the activity change was -69.4% (active). In the case of CN1OC[C@@H]2CN(S(=O)(=O)c3cccc4ccccc34)[C@H](c3ccc(N4CCCCC4)cc3)C[C@@H]21, the activity change was -6.93% (inactive). With O=c1[nH]cnc2c1c(-c1ccccc1)cn2-c1ccc(F)cc1 the activity change was -91.8% (active).

Reference: PubChem BioAssay AID743279 (National Center for Advancing Translational Sciences (NCATS), 2014)
% is set by controls: 0 for no effect and ±100 for the full control effect.
